Test results as given in PubChem BioAssay AID1159580 (chemical genetic matrix, 2015).
Screen size: about 5,500 compounds; about 2,000 (36%) were called active. Roughly 18% stayed inconclusive and do not appear here. Cut-off read from the data, not from the text of the source: active = normalized growth mostly below about 0.91 (no sharp cut-off); inconclusive = no clear call, values can overlap the other calls; inactive = mostly above about 0.92. The list shows a part of the results.

Assay: chemical genetic growth profiling, strain panel (AID 1159580);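 note: tested at 20 µM; growth read once vehicle control cultures reached saturation at 30 °C; 1 = growth at the plate median or of vehicle wells; lower values mean less growth of the strain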
Conditions: S. cerevisiae deletion strains, growth OD

Measured: normalized growth

O=C(CC(=O)c1ccccc1)c1ccccc1
active: locus YAL021C, strain ccr4, hits give low values 0.0705 | locus YAL026C, strain drs2, hits give low values 0.175 | locus YAL030W, strain snc1, hits give low values 0.318 | locus YBL061C, strain skt5, hits give low values 0.12 | locus YBR009C, strain hhf1, hits give low values 0.194 | locus YBR023C, strain chs3, hits give low values 0.211 | locus YBR171W, strain sec66, hits give low values 0.735 | locus YBR231C, strain swc5, hits give low values 0.177 | locus YBR279W, strain paf1, hits give low values 0.453 | locus YCL011C, strain gbp2, hits give low values 0.3 | locus YCL016C, strain dcc1, hits give low values 0.43 | locus YCL069W, strain vba3, hits give low values 0.362 | locus YCR088W, strain abp1, hits give low values 0.462 | locus YDL005C, strain med2, hits give low values 0.596 | locus YDL040C, strain nat1, hits give low values 0.698 | locus YDR001C, strain nth1, hits give low values 0.639 | locus YDR069C, strain doa4, hits give low values 0.0695 | locus YDR137W, strain rgp1, hits give low values 0.135 | locus YDR159W, strain sac3, hits give low values 0.541 | locus YDR195W, strain ref2 0.516 | locus YDR297W, strain sur2, hits give low values 0.192 | locus YDR334W, strain swr1, hits give low values 0.152 | locus YDR335W, strain msn5, hits give low values 0.227 | locus YDR392W, strain spt3, hits give low values 0.396 | locus YEL003W, strain gim4, hits give low values 0.379 | locus YEL037C, strain rad23, hits give low values 0.342 | locus YEL061C, strain CIN8 (second series), hits give low values 0.437 | locus YER015W, strain faa2, hits give low values 0.122 | locus YER016W, strain bim1, hits give low values 0.544 | locus YER111C, strain swi4, hits give low values 0.204 | locus YER155C, strain BEM2 (second series), hits give low values 0.381 | locus YFR010W, strain ubp6, hits give low values 0.171 | locus YGL167C, strain pmr1, hits give low values 0.166 | locus YGL173C, strain kem1, hits give low values 0.119 | locus YGL227W, strain vid30, hits give low values 0.725 | locus YGL240W, strain doc1, hits give low values 0.457 | locus YGL253W, strain hxk2, hits give low values 0.147 | locus YHR013C, strain ard1, hits give low values 0.14 | locus YHR027C, strain rpn1, hits give low values 0.0797 | locus YHR030C, strain SLT2, hits give low values 0.515 | locus YHR079C, strain IRE1, hits give low values 0.468 | locus YHR142W, strain chs7, hits give low values 0.171 | locus YJL092W, strain hpr5, hits give low values 0.432 | locus YJL095W, strain BCK1 (second series), hits give low values 0.108 | locus YJL095W, strain BCK1, hits give low values 0.524 | locus YJL115W, strain asf1, hits give low values 0.546 | locus YJL129C, strain trk1, hits give low values 0.596 | locus YJL154C, strain vps35, hits give low values 0.237 | locus YJL164C, strain tpk1, hits give low values 0.154 | locus YJL166W, strain qcr8, hits give low values 0.16 | locus YJR066W, strain TOR1, hits give low values 0.565 | locus YKL160W, strain elf1, hits give low values 0.578 | locus YKR026C, strain gcn3, hits give low values 0.685 | locus YKR091W, strain srl3, hits give low values 0.527 | locus YLL001W, strain dnm1, hits give low values 0.363 | locus YLL026W, hits give low values 0.373 | locus YLL041C, strain sdh2, hits give low values 0.328 | locus YLR027C, strain aat2, hits give low values 0.261 | locus YLR113W, strain HOG1, hits give low values 0.348 | locus YLR221C, strain rsa3, hits give low values 0.284 | locus YLR258W, strain gsy2, hits give low values 0.234 | locus YLR262C, strain YPT6 (second series), hits give low values 0.101 | locus YLR320W, strain mms22, hits give low values 0.207 | locus YLR342W, strain FKS1, hits give low values 0.344 | locus YLR357W, strain rsc2, hits give low values 0.471 | locus YLR370C, strain arc18, hits give low values 0.147 | locus YLR384C, strain iki3, hits give low values 0.437 | locus YML120C, strain ndi1, hits give low values 0.498 | locus YMR058W, strain fet3, hits give low values 0.0728 | locus YMR125W, strain sto1, hits give low values 0.82 | locus YMR129W, hits give low values 0.393 | locus YMR205C, strain PFK2, hits give low values 0.242 | locus YMR231W, strain pep5, hits give low values 0.0832 | locus YNL071W, strain lat1, hits give low values 0.351 | locus YNL183C, strain NPR1, hits give low values 0.517 | locus YNL209W, strain ssb2, hits give low values 0.0845 | locus YNL248C, strain rpa49, hits give low values 0.552 | locus YNL322C, strain KRE1 (second series), hits give low values 0.619 | locus YNR049C, strain mso1, hits give low values 0.434 | locus YOR001W, strain rrp6, hits give low values 0.45 | locus YOR070C, strain gyp1, hits give low values 0.575 | locus YOR080W, strain dia2, hits give low values 0.127 | locus YOR083W, strain WHI5, hits give low values 0.186 | locus YOR106W, strain vam3, hits give low values 0.0633 | locus YOR231W, strain MKK1, hits give low values 0.497 | locus YOR265W, strain rbl2, hits give low values 0.179 | locus YOR270C, strain vph1, hits give low values 0.105 | locus YOR290C, strain snf2, hits give low values 0.391 | locus YPL051W, strain arl3, hits give low values 0.102 | locus YPL078C, strain atp4, hits give low values 0.414 | locus YPL106C, strain sse1, hits give low values 0.416 | locus YPL240C, strain hsp82, hits give low values 0.4 | locus YPL256C, strain CLN2, hits give low values 0.57
